Results as given in PubChem BioAssay (NCATS).
Records with an inconclusive call do not appear. Calls of active or inactive are those of the source. Unless noted, calls follow the shape of the dose curve; as a rule, active = well fitted curve in either direction with a large enough effect (not every such curve was filed as active); inconclusive = small, poorly fitted or top-dose-only effect, or another doubt; inactive = flat fitted curve, though single readings scatter.

Key:
[1] = biological target: Lysosomal acid glucosylceramidase (Homo sapiens) (UniProt P04062); test: Glucocerebrosidase-p2 (AID 348; in the data active = potency below about 10 µM; also: potency is read from the fitted curve at half-maximal effect); conditions: purified GBA, blue fluorogenic substrate, 40 min
Outline: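 Normal human glucocerebrosidase (0.2 nM) with blue fluorogenic substrate (80 uM final) in citrate/phosphate pH 5.9 with 10mM sodium taurocholate, 0.01% tween-20; 40 min RT, NaOH/glycine stop; fluorescence Ex 365/Em 440; AC50 from a titration from 0.6 nM upwards.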

[2] = AP1 Signaling Pathway (AID 357); conditions: ME-180 AP-1-bla reporter, EGF-induced, beta-lactamase ratio, 5 h; at 7.69 µM (top of the series) unless noted;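 also: ME-180 reporter cells stimulated with EGF at its EC50 level; % is scaled to controls: 0 for no effect and ±100 for the full control effect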
Outline: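 Cells are seeded overnight, exposed to compound titrations and an EC50 level of EGF for 5 hours at 37 °C, then loaded with CCF4 dye for 2.5 hours. Beta-lactamase activity under the AP-1 element is read as a blue/green ratio.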

[3] = NFAT Signaling Pathway (AID 444); conditions: Jurkat NFAT-bla M1, carbachol, beta-lactamase ratio, 5 h; at 7.69 µM (top of the series) unless noted;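 also: carbachol stimulus at about its EC50 of 1 µM final; % is scaled to controls: 0 for no effect and ±100 for the full control effect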
Outline: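 Jurkat cells with NFAT-driven β-lactamase reporter and co-expressed M1 receptor, stimulated with carbachol (final 1 uM, ~EC50), compound titration, 5 h at 37 °C. CCF4 loaded 1 h at RT; 460/530 nm ratio gave %activity and AC50.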

[4] = biological target: Glucocorticoid receptor (Homo sapiens) (UniProt P04150); test: GR-GFP Redistribution (AID 450;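 active = compounds whose dose series gives a full or clear partial fitted curve of increased nuclear translocation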; also: potency is read from the fitted curve at half-maximal effect); conditions: U2OS GR-GFP nuclear translocation, laser cytometry, 2 h
[5] = biological target: Glucocorticoid receptor (Homo sapiens) (UniProt P04150); test: GR-EFC Redistribution (AID 451; calls by dose curve; also: potency is read from the fitted curve at half-maximal effect); conditions: CHO-K1 GR-EFC translocation, beta-gal luminescence, 2 h
Outline: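 CHO-K1 cells expressing nuclear EA and GR-ED fragments of b-gal; compounds titrated up to 46 uM final, 2 h at 37 C. GR nuclear translocation read as complemented b-gal luminescence after 1 h RT detection.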

[6] = biological target: 3',5'-cyclic-AMP phosphodiesterase 4B (Homo sapiens) (UniProt Q07343); test: qHTS Assay for Inhibitors of PDE-IV (AID 607; active = well fitted activation curve with a large enough effect in the main read-out, with a control signal flat, not every such curve was filed as active; also: % of control where 0% means no effect); conditions: HEK293 ACTOne CNG channel cells, membrane potential fluorescence; series mostly up to 22.9 µM
Outline: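 The readout is membrane depolarisation from a cAMP-sensing CNG channel, detected with a potential dye at ex 535/em 590. Cells were HEK293-derived (endogenous PDE-IV) at 1000 cells/well, titrated up to 22.9 uM final.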

[7] = biological target: Cytochrome P450 1A2 (Homo sapiens) (UniProt P05177); test: p450-cyp1a2 (AID 410; calls by dose curve; also: potency is read from the fitted curve at half-maximal effect;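 as to activity change, negative = inhibition: -100% = full effect of reference inhibitor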); conditions: recombinant CYP1A2, luciferin-ME demethylation, luminescence; series mostly up to 11.4 µM
Outline: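 Read-out is luminescence from luciferin produced by CYP1A2 demethylation of Luciferin-ME (100uM, at Km). Detection reagent stopped the 60 min NADPH-dependent reaction; signals were normalized to 57 uM furafylline.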

[8] = biological target: Mitogen-activated protein kinase 10 (Mus musculus) (UniProt Q61831); test: JNK3 AlphaScreen Assay (AID 530); conditions: JNK3 lysate, c-Jun phosphorylation; series mostly up to 57.1 µM;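 also: kinase came from lysate of stimulated human HepG2 cells; signal reports phosphorylation of biotinylated GST-cJun 1-79 at Ser73 with 10 µM ATP; % is scaled to controls: 0 for no effect and ±100 for the full control effect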
Outline: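 HepG2 lysate (IL-1b/TNFa pre-activated) + biotin-GST-cJun 1-79 + anti-pSer73 cJun; cpd titration, 15 min RT; ATP 10 uM start; Tris pH 7.6, MgCl2, DTT, vanadate; beads in EDTA buffer; AlphaScreen.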

[9] = Stat Signaling Pathway (AID 446); conditions: ME-180 SIE beta-lactamase reporter, IL-6 stimulated, 5 h; at 7.69 µM (top of the series) unless noted;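 also: ME-180 cervical cancer cells given 40 pM IL-6 alongside compound; SIE-controlled beta-lactamase reporter measured as 460/530 nm FRET emission ratio; % is scaled to controls: 0 for no effect and ±100 for the full control effect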
Outline: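 Emission at 460 and 530 nm (excitation 405 nm) reports SIE-controlled beta-lactamase in ME-180 cells. Cells received compound with 40 pM IL-6 for 5 hrs at 37 C; data scaled between 300 pM IL-6 and 125 nM JAK-inhibitor controls.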

[10] = biological target: Cytochrome P450 2C9 (Homo sapiens) (UniProt P11712); test: qHTS Assay for Inhibitors and Substrates of Cytochrome P450 2C9 (AID 883; active = well fitted curve in the direction sought with a large enough effect; an effect the other way counts as inactive or inconclusive; also: potency is read from the fitted curve at half-maximal effect; nearly all actives have a fitted effect of over 60% in size); conditions: recombinant CYP2C9, luciferin-H luminescence, 60 min; series mostly up to 57.1 µM
Outline: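 10nM CYP2C9 + 100uM Luciferin-H (=KM), 25mM KPO4; cpd 10 min 37C; NADPH regen, 60 min 37C; stop/detect with P450 Glo-Buffer 20 min; luminescence. Norm. to 57uM sulphaphenazole as full inhibition.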

[11] = biological target: Cytochrome P450 2C19 (Homo sapiens) (UniProt P33261); test: qHTS Assay for Inhibitors and Substrates of Cytochrome P450 2C19 (AID 899; active = well fitted curve in the direction sought with a large enough effect; an effect the other way counts as inactive or inconclusive; also: nearly all actives have a fitted effect of over 60% in size; also: potency is read from the fitted curve at half-maximal effect); conditions: recombinant CYP2C19, luciferin-H EGE luminescence; series mostly up to 11.4 µM
Outline: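 Luminescent read-out of luciferin formed from Luciferin-H EGE (10uM, equal to KM). Enzyme 5nM in 50mM KPO4; compound added, 10 min at 37C, then NADPH regenerating system for 60 min at 37C. Full inhibition defined by 57uM ketoconazole.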

[12] = qHTS Assay for Identification of Small Molecule Agonists for Hypoxia Response Element Signaling Pathway (AID 914; active = well fitted activation curve with a large enough effect in the signal ratio, with a control signal flat, not every such curve was filed as active; the % refers to the signal ratio; also: % of control where 0% means no effect); conditions: ME-180 (cervical carcinoma) HRE-bla reporter, beta-lactamase ratio, CoCl2, 17 h; stronger effect = higher value
Outline: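 Compounds in a titration series were added to ME-180 reporter cells alongside an EC50 level of CoCl2. After 17 hours, beta-lactamase activity was read as the 460nm/530nm emission ratio of CCF4, giving AC50 values.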

[13] = biological target: Guanine nucleotide-binding protein G(i) subunit alpha-1 (Homo sapiens) (UniProt P63096); test: qHTS Assay for Inhibitors of RGS12 GoLoco Motif Activity (Green Fluorophore) (AID 879; active = well fitted curve in the direction sought with a large enough effect; an effect the other way counts as inactive or inconclusive;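 also: 0% = labeled peptide with Gαi1 and full inhibition = labeled peptide alone without protein; negative values mean loss of peptide binding seen as reduced polarization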); conditions: Galphai1/FITC-RGS12 GoLoco peptide, fluorescence polarization; series mostly up to 57.1 µM
Outline: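 A drop in FITC polarization marked displacement of the FITC-tagged RGS12 GoLoco peptide (10 nM) from Gαi1 (50 nM). Compounds were incubated 10 min at room temperature in Tris pH 7.5 buffer containing 150 mM NaCl, 0.1 mM GDP and 0.05% NP40; unlabeled peptide titration served as control.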

[14] = biological target: Cytochrome P450 3A4 (Homo sapiens) (UniProt P08684); test: qHTS Assay for Inhibitors and Substrates of Cytochrome P450 3A4 (AID 884; active = well fitted curve in the direction sought with a large enough effect; an effect the other way counts as inactive or inconclusive; also: % is scaled to controls: 0 for no effect and ±100 for the full control effect; nearly all actives have a fitted effect of over 50% in size); conditions: recombinant CYP3A4, Luciferin-PPXE luminescence; series mostly up to 57.1 µM
Outline: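 Luminescent readout of luciferin produced by CYP3A4 (20 nM) dealkylation of Luciferin-PPXE, 25 uM (its KM). NADPH-driven reaction ran 60 min at RT after 10 min compound preincubation; data scaled to 57 uM ketoconazole as 100% inhibition.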

[15] = qHTS Assay for Identification of Small Molecule Agonists for Thrombopoietin (TPO) Signaling Pathway (AID 917; active = well fitted curve in the direction sought with a large enough effect; an effect the other way counts as inactive or inconclusive; also: % is scaled to controls: 0 for no effect and ±100 for the full control effect); conditions: TPO signaling pathway reporter cells, agonist qHTS; series mostly up to 38.5 µM
Outline: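 Luciferase reporter (Glycoprotein IIb promoter) in IL-3-deprived Ba/F3 cells carrying human TPO receptor; compounds co-added with 26 pM TPO, incubated 24 h, 37 C. Steadylite luminescence measured after 10 min.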

[16] = biological target: Muscarinic acetylcholine receptor M1 (Rattus norvegicus) (UniProt P08482); test: qHTS Assay for Antagonists of Acetylcholine Muscarinic M1 Receptor: Measurement of IP-One Response (AID 944; active = well fitted curve in the direction sought with a large enough effect; an effect the other way counts as inactive or inconclusive; also: nearly all actives have a fitted effect of over 75% in size); conditions: CHO-M1 cells, IP-One HTRF, antagonist mode; series mostly up to 46.1 µM
Outline: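 Antagonism was measured as loss of carbachol-driven (EC80) IP1 accumulation in CHO cells carrying rat M1, using a homogeneous IP-One TR-FRET kit read at 620 and 665 nm.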

[17] = biological target: Pyruvate kinase (Leishmania mexicana) (UniProt Q27686); test: qHTS Validation Assay for Inhibitors of Leishmania Mexicana Pyruvate Kinase (AID 945; active = well fitted curve in the direction sought with a large enough effect; an effect the other way counts as inactive or inconclusive;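 also: 0% = DMSO only neutral control wells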); conditions: purified L. mexicana pyruvate kinase, enzyme activity, E451W mutant enzyme; series mostly up to 57.5 µM
Outline: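 Pyruvate kinase activity of E451W LmPYK (0.2 nM) was followed as ATP output after 1 h at room temperature with 0.5 mM PEP and 0.1 mM ADP, detected by PKLight luminescence.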

[18] = biological target: Pyruvate kinase PKM (Homo sapiens) (UniProt P14618); test: qHTS Assay for Activators of Human Muscle Pyruvate Kinase (AID 954; active = well fitted curve in the direction sought with a large enough effect, not every such curve was filed as active;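 also: 0% = uninhibited enzyme and -100% = no enzyme or full thiadiazolimine inhibition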); conditions: purified human muscle pyruvate kinase, luciferase-coupled luminescence, 1 h; series mostly up to 57.5 µM
Outline: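 PKM2, human, >95% pure, 0.1 nM; PEP 0.5 mM (Km), ADP 0.1 mM; 50 mM imidazole pH 7.2, 50 mM KCl, 0.01% Tween 20, 0.05% BSA; 1 h RT; luciferase luminescence readout.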

3',5'-cyclic-AMP phosphodiesterase 4B (Homo sapiens), sequence (Q07343 whole entry, looked up): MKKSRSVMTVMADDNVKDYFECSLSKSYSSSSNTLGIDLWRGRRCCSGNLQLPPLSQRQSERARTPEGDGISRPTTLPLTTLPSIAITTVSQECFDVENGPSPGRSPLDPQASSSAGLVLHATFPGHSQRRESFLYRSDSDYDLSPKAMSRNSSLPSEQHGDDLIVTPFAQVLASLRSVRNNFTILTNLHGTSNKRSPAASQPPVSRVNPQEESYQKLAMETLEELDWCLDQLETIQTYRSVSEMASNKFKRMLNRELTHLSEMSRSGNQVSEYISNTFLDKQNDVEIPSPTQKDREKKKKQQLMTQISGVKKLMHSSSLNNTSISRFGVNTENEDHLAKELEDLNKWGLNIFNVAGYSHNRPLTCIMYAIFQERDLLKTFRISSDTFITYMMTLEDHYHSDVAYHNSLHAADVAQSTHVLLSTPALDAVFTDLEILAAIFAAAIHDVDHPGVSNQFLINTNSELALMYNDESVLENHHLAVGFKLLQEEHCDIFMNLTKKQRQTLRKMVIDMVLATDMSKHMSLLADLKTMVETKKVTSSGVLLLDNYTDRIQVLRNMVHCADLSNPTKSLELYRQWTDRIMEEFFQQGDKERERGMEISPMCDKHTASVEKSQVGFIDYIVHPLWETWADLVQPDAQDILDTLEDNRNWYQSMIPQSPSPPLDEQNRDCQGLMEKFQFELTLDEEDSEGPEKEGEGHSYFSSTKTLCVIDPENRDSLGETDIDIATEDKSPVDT
Cytochrome P450 1A2 (Homo sapiens), sequence (P05177 whole entry, looked up): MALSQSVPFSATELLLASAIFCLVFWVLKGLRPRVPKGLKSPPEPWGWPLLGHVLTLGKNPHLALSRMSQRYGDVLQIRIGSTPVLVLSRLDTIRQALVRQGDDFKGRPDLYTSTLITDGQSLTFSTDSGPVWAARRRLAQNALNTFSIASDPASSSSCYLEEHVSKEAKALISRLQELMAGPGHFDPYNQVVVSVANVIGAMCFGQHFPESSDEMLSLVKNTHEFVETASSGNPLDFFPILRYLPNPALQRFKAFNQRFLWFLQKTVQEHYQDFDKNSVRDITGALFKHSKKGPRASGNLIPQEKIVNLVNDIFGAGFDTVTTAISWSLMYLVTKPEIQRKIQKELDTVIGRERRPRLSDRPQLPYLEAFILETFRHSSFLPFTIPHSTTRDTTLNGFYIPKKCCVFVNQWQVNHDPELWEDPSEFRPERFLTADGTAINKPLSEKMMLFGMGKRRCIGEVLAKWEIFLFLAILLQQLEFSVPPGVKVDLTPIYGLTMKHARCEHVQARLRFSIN
Glucocorticoid receptor (Homo sapiens), sequence (P04150 whole entry, looked up, the tested form may be a part): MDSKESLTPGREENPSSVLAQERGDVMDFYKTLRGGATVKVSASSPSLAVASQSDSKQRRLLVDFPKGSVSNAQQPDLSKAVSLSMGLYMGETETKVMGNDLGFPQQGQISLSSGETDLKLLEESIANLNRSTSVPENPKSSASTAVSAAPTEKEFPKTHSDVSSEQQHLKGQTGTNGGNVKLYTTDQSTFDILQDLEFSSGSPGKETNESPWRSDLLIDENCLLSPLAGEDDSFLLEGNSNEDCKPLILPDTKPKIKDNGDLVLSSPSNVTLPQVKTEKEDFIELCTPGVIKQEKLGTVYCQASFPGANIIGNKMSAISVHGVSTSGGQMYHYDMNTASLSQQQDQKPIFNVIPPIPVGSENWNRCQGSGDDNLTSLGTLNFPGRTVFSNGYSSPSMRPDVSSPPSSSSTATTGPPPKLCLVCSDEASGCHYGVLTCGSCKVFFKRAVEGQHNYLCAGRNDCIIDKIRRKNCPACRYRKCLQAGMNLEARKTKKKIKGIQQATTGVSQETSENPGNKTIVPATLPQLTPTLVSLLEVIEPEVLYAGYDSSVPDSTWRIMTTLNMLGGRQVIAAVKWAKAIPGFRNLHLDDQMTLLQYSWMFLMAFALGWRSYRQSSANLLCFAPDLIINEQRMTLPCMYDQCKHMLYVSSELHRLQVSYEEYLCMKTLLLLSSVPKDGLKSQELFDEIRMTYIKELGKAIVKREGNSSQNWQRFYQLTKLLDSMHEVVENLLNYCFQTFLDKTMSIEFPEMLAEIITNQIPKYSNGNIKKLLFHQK
Lysosomal acid glucosylceramidase (Homo sapiens), sequence (P04062 whole entry, looked up): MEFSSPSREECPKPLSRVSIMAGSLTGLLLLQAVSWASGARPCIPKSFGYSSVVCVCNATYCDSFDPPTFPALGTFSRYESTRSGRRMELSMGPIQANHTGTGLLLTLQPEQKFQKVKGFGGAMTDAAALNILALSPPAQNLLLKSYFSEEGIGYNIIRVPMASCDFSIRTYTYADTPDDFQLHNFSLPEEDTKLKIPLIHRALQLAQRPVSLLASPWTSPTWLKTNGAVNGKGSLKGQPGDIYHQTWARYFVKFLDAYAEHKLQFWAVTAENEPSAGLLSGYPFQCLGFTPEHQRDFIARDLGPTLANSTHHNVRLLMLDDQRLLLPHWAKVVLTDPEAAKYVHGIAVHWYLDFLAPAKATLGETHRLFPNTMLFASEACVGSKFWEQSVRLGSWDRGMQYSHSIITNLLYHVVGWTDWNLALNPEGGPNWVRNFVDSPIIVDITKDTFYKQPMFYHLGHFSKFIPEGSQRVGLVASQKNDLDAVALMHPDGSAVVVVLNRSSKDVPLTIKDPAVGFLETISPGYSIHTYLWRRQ
Cytochrome P450 2C19 (Homo sapiens), sequence (P33261 whole entry, looked up): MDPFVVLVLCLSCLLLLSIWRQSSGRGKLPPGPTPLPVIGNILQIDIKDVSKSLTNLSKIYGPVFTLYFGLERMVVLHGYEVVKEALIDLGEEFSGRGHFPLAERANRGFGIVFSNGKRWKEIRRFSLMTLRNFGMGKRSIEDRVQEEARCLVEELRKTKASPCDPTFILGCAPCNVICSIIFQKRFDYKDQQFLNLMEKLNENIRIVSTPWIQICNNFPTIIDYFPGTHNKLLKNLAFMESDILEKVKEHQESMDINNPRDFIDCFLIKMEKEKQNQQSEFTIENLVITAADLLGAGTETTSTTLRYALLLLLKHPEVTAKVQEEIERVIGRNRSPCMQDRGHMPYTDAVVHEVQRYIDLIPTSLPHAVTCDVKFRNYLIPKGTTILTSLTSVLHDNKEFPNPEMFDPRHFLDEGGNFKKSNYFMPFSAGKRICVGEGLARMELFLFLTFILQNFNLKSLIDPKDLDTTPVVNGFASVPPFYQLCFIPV
Cytochrome P450 3A4 (Homo sapiens), sequence (P08684 whole entry, looked up): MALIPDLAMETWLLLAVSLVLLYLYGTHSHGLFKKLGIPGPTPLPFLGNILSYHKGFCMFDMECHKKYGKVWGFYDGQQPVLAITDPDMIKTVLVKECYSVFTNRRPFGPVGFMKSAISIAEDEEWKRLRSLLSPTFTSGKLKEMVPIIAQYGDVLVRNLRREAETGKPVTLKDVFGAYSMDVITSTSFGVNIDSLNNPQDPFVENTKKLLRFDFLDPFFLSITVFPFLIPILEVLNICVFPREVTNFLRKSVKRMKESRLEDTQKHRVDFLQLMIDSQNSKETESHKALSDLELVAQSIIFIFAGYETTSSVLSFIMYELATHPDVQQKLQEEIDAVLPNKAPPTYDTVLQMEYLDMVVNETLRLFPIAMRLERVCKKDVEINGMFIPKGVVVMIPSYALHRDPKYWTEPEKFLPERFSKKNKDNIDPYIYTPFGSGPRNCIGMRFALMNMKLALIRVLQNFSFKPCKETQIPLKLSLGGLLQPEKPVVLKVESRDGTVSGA
Guanine nucleotide-binding protein G(i) subunit alpha-1 (Homo sapiens), sequence (P63096 whole entry, looked up): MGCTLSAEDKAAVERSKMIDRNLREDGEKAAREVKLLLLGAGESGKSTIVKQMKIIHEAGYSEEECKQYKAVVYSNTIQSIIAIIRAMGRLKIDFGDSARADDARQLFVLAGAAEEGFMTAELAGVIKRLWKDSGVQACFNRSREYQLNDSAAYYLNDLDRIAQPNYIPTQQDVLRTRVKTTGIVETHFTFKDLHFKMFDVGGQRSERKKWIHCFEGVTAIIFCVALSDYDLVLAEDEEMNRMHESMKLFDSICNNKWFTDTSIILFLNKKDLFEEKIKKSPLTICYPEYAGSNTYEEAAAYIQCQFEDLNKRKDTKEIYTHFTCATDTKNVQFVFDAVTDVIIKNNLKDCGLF
Pyruvate kinase (Leishmania mexicana), sequence (Q27686 2-499 E452W): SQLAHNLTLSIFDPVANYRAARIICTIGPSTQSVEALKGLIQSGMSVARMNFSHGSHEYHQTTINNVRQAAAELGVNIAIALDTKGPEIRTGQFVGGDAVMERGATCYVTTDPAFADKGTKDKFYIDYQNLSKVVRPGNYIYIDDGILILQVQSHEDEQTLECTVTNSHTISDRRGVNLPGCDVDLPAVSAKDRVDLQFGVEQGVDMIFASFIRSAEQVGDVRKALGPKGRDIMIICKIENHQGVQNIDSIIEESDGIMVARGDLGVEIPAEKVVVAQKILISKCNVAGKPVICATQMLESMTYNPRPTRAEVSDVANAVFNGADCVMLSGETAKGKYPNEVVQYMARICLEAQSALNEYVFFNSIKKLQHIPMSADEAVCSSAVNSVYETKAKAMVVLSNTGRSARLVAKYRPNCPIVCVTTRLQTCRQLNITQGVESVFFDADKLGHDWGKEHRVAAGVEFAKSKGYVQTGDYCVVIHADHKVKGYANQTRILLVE
Cytochrome P450 2C9 (Homo sapiens), sequence (P11712 whole entry, looked up): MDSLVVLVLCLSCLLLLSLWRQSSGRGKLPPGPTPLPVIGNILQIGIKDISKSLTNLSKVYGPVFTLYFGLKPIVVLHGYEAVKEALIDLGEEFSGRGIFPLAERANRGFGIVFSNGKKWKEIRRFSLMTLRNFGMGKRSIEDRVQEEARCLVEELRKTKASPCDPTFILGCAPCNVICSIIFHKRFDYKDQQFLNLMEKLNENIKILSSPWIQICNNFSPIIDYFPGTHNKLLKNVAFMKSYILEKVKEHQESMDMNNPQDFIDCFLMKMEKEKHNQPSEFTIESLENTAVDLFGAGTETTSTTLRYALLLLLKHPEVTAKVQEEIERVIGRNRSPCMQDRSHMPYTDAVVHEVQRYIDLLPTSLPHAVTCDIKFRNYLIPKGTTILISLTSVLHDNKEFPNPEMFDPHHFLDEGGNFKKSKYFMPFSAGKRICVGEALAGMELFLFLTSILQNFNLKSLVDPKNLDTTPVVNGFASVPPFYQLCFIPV

COc1cccc2c1C(=O)c1c(O)c3c(c(O)c1C2=O)C[C@](O)(/C(C)=N\O)C[C@@H]3O[C@H]1C[C@H](N)[C@@H](O)[C@H](C)O1
inactive: Potency [1] > 11.4 µM | activity change, negative = inhibition [2] 26.1% | activity change, negative = inhibition [3] -24.2% | Potency [4] > 46 µM | Potency [5] > 9.22 µM | outcome [6]

CC[C@]1(OC(=O)CN)C(=O)OCc2c1cc1n(c2=O)Cc2cc3ccccc3nc2-1
inactive: Potency [1] > 11.4 µM | activity change, negative = inhibition [7] -17.6% [at 2.29 µM] | Potency [4] > 46 µM | activity change, negative = inhibition [8] -1.42% [at 11.4 µM] | outcome [6]

O=C(N1CCOCC1)C1(c2ccccc2)CCNCC1
inactive: Potency [1] > 11.4 µM | activity change, negative = inhibition [2] -2.66% | activity, negative = inhibition [9] 8.97% | Potency [4] > 46 µM | Potency [5] > 9.22 µM | activity change, negative = inhibition [8] 3.92% [at 11.4 µM] | outcome [6]

O=C(O)c1cc[c]([Hg][S]c2ncnc3nc[nH]c23)cc1
active: Potency [1] 0.146 µM | Potency [7] 0.316 µM | Potency [10] 1.26 µM | Potency [11] 0.631 µM
inactive: activity, negative = inhibition [9] -16.1% | Potency [4] > 46 µM | Potency [5] > 9.22 µM | activity change, negative = inhibition [8] 3.39% [at 11.4 µM] | outcome [6]

O=C(O)C(=O)Cc1ccc2c(c1)OCO2
inactive: Potency [1] > 11.4 µM | activity change, negative = inhibition [2] 6.13% | activity change, negative = inhibition [3] 16.4% | Potency [4] > 46 µM | activity change, negative = inhibition [8] 4.31% [at 11.4 µM] | outcome [6] | Potency [11] | activation [12] -7.84%

C#CCN[C@@H](C)Cc1ccccc1
active: Potency [7] 15.8 µM
inactive: activity change, negative = inhibition [2] 1.81% [at 38 µM] | activity change, negative = inhibition [3] 0.0477% [at 38 µM] | activity, negative = inhibition [9] -23.9% [at 38 µM] | Potency [4] > 46 µM | Potency [5] > 46 µM | Potency [8] | outcome [6] | outcome [13] | Potency [14] | outcome [15] | Potency [16] | outcome [17] | outcome [18]

C[C@H]1CC[C@@]2(NC1)O[C@@H]1C[C@@H]3[C@@H]4CC=C5C[C@@H](O)CC[C@]5(C)[C@@H]4CC[C@]3(C)[C@H]1[C@@H]2C
inactive: Potency [1] > 11.4 µM | Potency [7] | activity change, negative = inhibition [3] 24.2% | activity, negative = inhibition [9] 7.42% | Potency [4] > 46 µM | Potency [5] > 9.22 µM | outcome [6] | activity change, negative = inhibition [14] 33.7% [at 11.4 µM]
